# Results from PubChem BioAssay.
# The source made the active and inactive calls.
# Key:
# Albumin (Bos taurus) = Albumin (Bos taurus) (UniProt P02769); assay: bovine serum albumin binders on microarray, profiling panel, artefact control for SMM control protein annotation, biochemical, small-molecule microarray, Alexa647 label, 635/667 nm fluorescence (AID 1118); details: BSA-A647 binding, fluorescence 635 nm, higher = more signal;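 note: score merges 667 nm emission intensity and signal-to-noise per printed compound spot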
# [1] = small-molecule microarray binders of probe aXIP, primary screen, biochemical, NeuroSMM set, 635/667 nm fluorescence (AID 1119); details: higher = more signal, called active from +8 up or from −8 down;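 note: probe is the protein aXip251-270 applied at 1 µg/mL to compound-printed slides; binding of probe to printed compounds measured as 667 nm fluorescence plus signal to noise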
# [2] = small-molecule binders of probe aNOTCH3, primary screen, biochemical, small-molecule microarray, 635/667 nm fluorescence (AID 1120); details: higher = more signal;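 note: probe is a biotin-tagged antibody raised against NOTCH3 rather than NOTCH3 protein; score merges spot fluorescence near 667 nm with spot signal to noise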
# [3] = small-molecule binders of probe aNOTCH2, primary screen, biochemical, small-molecule microarray, 635/667 nm fluorescence (AID 1121); details: higher = more signal;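 note: score merges feature fluorescence read at 667 nm with its signal to noise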
# [4] = target: Carbonic anhydrase 2 (Homo sapiens) (UniProt P00918); assay: CAII small-molecule binders, profiling panel, biochemical, small-molecule microarray, Alexa647-labelled CAII (AID 1122); details: CAII-A647 binding fluorescence, higher = more signal
# [5] = COS7 lysate on small-molecule microarray, probe aHis, 635 nm (AID 1123); details: COS7 cell lysate, fluorescence, higher = more signal;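 note: z-score combines 667nm fluorescence intensity with signal-to-noise per printed compound spot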
# [6] = compound binding in COS7 lysate, probe aLAP1, primary screen, cell lysate, small-molecule microarray (AID 1124); details: probe aLAP1, fluorescence, higher = more signal;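 note: lysate comes from COS7 cells expressing LAP1 and is applied at 0.3 µg/mL; score merges spot fluorescence near 667 nm with signal-to-noise over triplicate slides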
# Sam68 (KHDRBS1) = assay: Sam68 small-molecule binders, primary screen, biochemical, small-molecule microarray, 635 nm fluorescence (AID 1125); details: small-molecule microarray binding, higher = more signal;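 note: score merges 667 nm channel intensity with signal to noise over triplicate slides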
# [7] = test system: Chordin-like protein 2 (CHRDL2); assay: CHRDL2 small-molecule binders, primary screen, biochemical, small-molecule microarray, 635 nm fluorescence (AID 1126); details: small-molecule microarray binding, fluorescence 635 nm; higher = more signal;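 note: printed compound slides probed with Chrdl2 protein at 4 µg/mL for 1 h at 4 C; score merges 667 nm emission intensity with signal to noise over three replicate slides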
# [8] = target: Concanavalin-A (Canavalia ensiformis) (UniProt P02866); assay: ConA small-molecule binders, primary screen, artefact control for SMM control protein annotation, biochemical, small-molecule microarray, Alexa647 label, 635 nm (AID 1127); details: ConA-A647 binding fluorescence, higher = more signal;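 note: z combines 667 nm emission intensity with signal-to-noise across three replicate slides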
# Sequence of Concanavalin-A (Canavalia ensiformis) (P02866 whole entry, looked up): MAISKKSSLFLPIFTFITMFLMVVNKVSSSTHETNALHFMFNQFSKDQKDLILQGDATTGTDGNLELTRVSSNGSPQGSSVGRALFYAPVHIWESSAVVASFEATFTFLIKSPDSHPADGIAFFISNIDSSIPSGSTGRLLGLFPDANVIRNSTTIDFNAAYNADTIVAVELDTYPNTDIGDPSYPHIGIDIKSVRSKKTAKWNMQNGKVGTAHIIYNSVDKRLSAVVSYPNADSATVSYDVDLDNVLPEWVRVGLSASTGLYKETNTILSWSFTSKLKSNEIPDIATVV
# Sequence of Albumin (Bos taurus) (P02769 whole entry, looked up): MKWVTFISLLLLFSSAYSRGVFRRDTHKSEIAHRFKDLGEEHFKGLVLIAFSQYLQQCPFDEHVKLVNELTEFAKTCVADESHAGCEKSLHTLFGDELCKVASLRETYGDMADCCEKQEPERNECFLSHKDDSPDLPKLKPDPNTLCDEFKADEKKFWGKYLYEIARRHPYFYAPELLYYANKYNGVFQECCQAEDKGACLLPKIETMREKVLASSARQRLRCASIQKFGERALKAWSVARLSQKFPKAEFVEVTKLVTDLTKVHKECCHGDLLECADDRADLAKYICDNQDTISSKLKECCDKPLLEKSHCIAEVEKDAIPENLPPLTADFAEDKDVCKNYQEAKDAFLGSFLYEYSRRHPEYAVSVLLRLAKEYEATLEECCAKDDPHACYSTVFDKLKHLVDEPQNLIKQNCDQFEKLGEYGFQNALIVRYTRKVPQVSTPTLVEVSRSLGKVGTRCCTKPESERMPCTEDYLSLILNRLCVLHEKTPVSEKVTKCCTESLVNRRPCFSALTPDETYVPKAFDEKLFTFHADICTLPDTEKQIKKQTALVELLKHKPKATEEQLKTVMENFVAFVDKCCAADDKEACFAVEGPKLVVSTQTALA
SMILES,composite z-score (Albumin (Bos taurus)),composite Z-score [1],composite z-score [2],composite z-score [3],composite z-score [4],composite z-score [5],composite z-score [6],composite z-score (Sam68 (KHDRBS1)),composite z-score [7],composite z-score [8]
Cc1ccc(S[C@]2(C(=O)NC(C)C)CC(=O)N(Cc3cc(C(F)(F)F)cc(C(F)(F)F)c3)[C@@H]2c2ccc(CO)cc2)cc1,-0.0844,-0.459 (inactive),-0.384,-0.126,0.241,0.596,0.293,-0.374,-1.19,-0.534
COc1cc(OC)c(C(O)C2C=CC3C(=O)N(Cc4ccccc4)C(=O)C3N2n2cnnc2)cc1Br (stereo not given),0.725,-0.395 (inactive),0.056,-0.0398,0.377,1.64,0.953,1.2,-1.15,0.756
Cc1ccc(S[C@]2(C(=O)NCC(F)(F)F)CC(=O)N(Cc3cc(C(F)(F)F)cc(C(F)(F)F)c3)[C@@H]2c2ccc(CO)cc2)cc1,-0.658,-0.0775 (inactive),-0.229,-0.164,0.802,-0.551,-0.238,-0.36,-1.19,-0.183
COC(=O)c1c(CC[C@@H](CO)NC(=O)N2CCC[C@H]2Cn2cc(C3(O)CCCCC3)nn2)oc(C(C)=O)c1C(=O)OC,0.844,0.506 (inactive),-0.0328,-0.0795,0.707,1.44,0.473,1.28,1.09,1.04
[N-]=[N+]=Nc1ccccc1[C@H]1OC(c2ccc(OCCCO)cc2)=N[C@@]1(Cc1ccccc1)C(=O)NCCN1CCOCC1,0.887,1.16 (inactive),0.457,0.117,0.529,2.87,0.634,1.3,0.0045,1.16
C=C(/C(=C/C[C@H](OC(=O)c1ccncc1)c1ccc(CO)o1)c1cnc2ccccc2c1)C(C)C,0.702,-0.55 (inactive),0.169,-0.0216,0.902,0.75,-0.159,1.12,0.684,1.11
COc1cccc(C)c1NC(=O)O[C@H]1[C@H](OC(=O)Nc2ccccc2-c2ccccc2)[C@H](OC(=O)Nc2ccccc2-c2ccccc2)[C@@H](OC)O[C@@H]1CO,0.816,0.497 (inactive),0.233,0.0149,0.434,0.947,0.429,1.29,0.494,1.15
O=C1NC(=O)C2C1C=CC(C(O)c1ccco1)N2Nc1ccc(Cl)cc1Cl (stereo not given),0.78,0.731 (inactive),-0.0967,-0.153,0.794,1.28,0.317,-0.0532,0.167,0.321
CC(CO)N1C(=O)[C@]2(C)C3C(=O)OCCC/C=C\[C@H]3OC23C=CCN(c2ccc(Cl)cc2)C(=O)[C@@H]13 (stereo not given in full),0.739,-0.462 (inactive),-0.186,-0.14,0.867,-0.354,0.644,-1.61,0.217,-0.474
CN1C2C=C(CCCO)C(C3C(=O)N(C(N)=O)C(=O)C32)C1C1CC1 (stereo not given),-0.0873,-1.14 (inactive),-0.272,-0.14,0.234,0.043,-0.182,0.0346,-0.0334,0.31
C=C(COC)/C(=C/C[C@H](OC(=O)c1ccncc1)c1ccccc1OCCO)c1cc(C(=O)OC)ccc1OC,0.601,0.614 (inactive),0.118,-0.11,0.752,1.2,0.0479,1.27,0.0156,0.784
C=CCNC(=O)[C@@H]1[C@H]2C(=O)O[C@H](c3ccccc3)[C@H](c3ccccc3)N2[C@H](c2ccc(OCCO)cc2)[C@@]12C(=O)N(C(=O)OCCOC)c1ccc(C#Cc3ccc(OC)cc3)cc12,0.645,-0.116 (inactive),0.182,-0.151,0.402,1.39,0.78,1.3,0.151,1.14
COc1ccc(C#Cc2ccc3c(c2)[C@]2(C(=O)N3)[C@H](c3ccc(OCCO)cc3)N3[C@H](c4ccccc4)[C@H](c4ccccc4)OC(=O)[C@H]3[C@@H]2C(=O)NC[C@H](O)c2ccccc2)cc1,0.615,-0.128 (inactive),0.779,-0.0531,0.496,1.71,0.117,1.3,0.152,1.02
OCCCC1=CC(c2ccc(CN3CCCC3)cc2)N(Cc2cc3c(cc2Br)OCO3)CC1 (stereo not given),-0.715,-0.888 (inactive),0.0833,-0.0467,0.0435,-0.437,0.597,-0.063,0.901,0.22
CC1CC/C=C\[C@H]2OC34C=CCN(C(C)C)C(=O)[C@H]3N(CCO)C(=O)[C@@H]4C2C(=O)O1 (stereo not given in full),-0.935,-0.0467 (inactive),-0.312,-0.125,0.933,-0.31,0.492,-0.175,-1.26,-1.8
NCCCCCCNC(=O)[C@@H]1C[C@@H]2C(=O)N[C@@H](CCCCN)C(=O)N2[C@@H]1c1ccc(O)cc1,-1.58,1.7 (inactive),-0.0431,-0.0386,0.782,1.68,1.18,0.762,0.667,0.0619
O=C(NCc1ccc(F)cc1)[C@H]1C[C@H]2C(=O)NCC(=O)N2[C@H]1c1ccc(O)cc1,-0.447,0.534 (inactive),0.0066,-0.084,0.694,1.43,0.112,1.07,0.491,0.8

SMILES,composite z-score (Albumin (Bos taurus)),composite Z-score [1],composite z-score [2],composite z-score [3],composite z-score [4],composite z-score [5],composite z-score [6],composite z-score (Sam68 (KHDRBS1)),composite z-score [7],composite z-score [8]
CCCCC(CC)C(O)C1C=CC2C(=O)N(C)C(=O)C2N1Nc1ccccc1 (stereo not given),0.928,0.576 (inactive),0.0934,-0.0804,0.655,1.99,0.245,1.31,-0.113,0.586
COCC(=C=CC[C@H](O)c1ccccc1OCCO)C[C@H](O)c1ccccn1,0.519,0.2 (inactive),-0.116,-0.0984,0.426,-0.0733,-0.144,0.544,-0.123,0.215
CCOc1cc(C(O)C2C=CC3C(=O)NC(=O)C3N2Nc2ccc(Cl)cc2Cl)ccc1O (stereo not given),-0.671,0.568 (inactive),-0.152,-0.0601,0.797,1.23,-0.587,-1.94,-0.157,-0.915
CCCCC(CC)C(O)C1C=CC2C(=O)N(c3ccccc3)C(=O)C2N1Nc1ccccc1F (stereo not given),0.468,-0.243 (inactive),0.225,-0.153,0.749,2.75,0.51,1.12,-0.904,0.0845
CCCCCCCCCCC(O)C1C=CC2C(=O)N(c3ccccc3)C(=O)C2N1Nc1ccc(C#N)cc1 (stereo not given),0.957,0.338 (inactive),0.286,0.0169,0.562,1.53,0.906,1.34,-0.842,1.12
CCCCCN1CC=CC23O[C@@H]4/C=C\CCC(C)OC(=O)C4[C@H]2C(=O)N(C(CO)C(C)C)[C@@H]3C1=O (stereo not given in full),0.157,0.141 (inactive),-0.247,-0.182,0.824,0.337,0.57,0.132,-0.461,0.192
COc1ccc(CCNC(=O)[C@@H]2c3ccccc3C(=O)N(C3CCCCC3)[C@H]2c2ccc(CO)cc2)cc1,-0.295,0.0861 (inactive),-0.119,-0.0317,0.608,2.15,0.922,0.508,-0.524,0.802
CS(=O)(=O)CCOC(=O)C1=CC(c2ccc(CO)cc2)=CC(C2CC2)N(Cc2sc3ccccc3c2Cl)C=C1C(=O)OCCS(C)(=O)=O (stereo not given),0.52,0.42 (inactive),0.029,-0.0839,0.815,0.737,0.55,1.03,0.802,1.11
COc1ccc([Si](C)(C)[C@@H]2[C@@H](CCO)O[C@]3(C(=O)N(Cc4ccccc4)c4ccc(NC(=O)[C@H](C)O)cc43)[C@H]2C)cc1,0.0962,-0.0289 (inactive),0.147,-0.106,0.377,1.2,0.515,1.29,0.448,1.14
O=C1[C@H]2C=C(I)[C@H](C[C@@H]2OCCOCCO)[C@@]12CO2,-0.35,-0.175 (inactive),-0.0299,-0.173,-0.0167,-0.477,0.072,0.807,0.466,0.2
C#Cc1cc2ccccc2oc1=O,0.683,0.207 (inactive),-0.437,-0.126,0.637,0.688,0.216,0.343,-2.62,-0.486
COc1ccc([Si](C)(C)[C@@H]2[C@@H](CC(=O)N3CCC[C@H]3CO)O[C@]3(C(=O)N(Cc4cccc(N5C(=O)COc6ccccc65)c4)c4ccccc43)[C@H]2C)cc1,0.577,0.254 (inactive),-0.0821,-0.167,0.462,0.664,0.271,1.3,0.291,1.12
CN(C)C(=O)[C@]1(Cc2ccccc2CN=[N+]=[N-])N=C(c2ccc(OCCCO)cc2)O[C@@H]1c1ccccc1,0.349,-0.4 (inactive),0.113,-0.0896,0.402,2.06,0.454,1.3,-1.08,1.04
COC(=O)c1c(CC[C@@H](CO)NC(=O)N[C@@H](C)Cn2cc(-c3ccccn3)nn2)oc(C(C)=O)c1C(=O)OC,-0.373,0.615 (inactive),0.11,-0.0995,0.708,0.267,-0.555,0.871,0.204,0.743
COC(=O)[C@@]1(Cc2ccc(F)cc2)[C@H]2c3cc(C(=O)N4CCCC4)n(Cc4ccc(C)c(F)c4F)c3C[C@H]2CN1C(=O)c1ccccc1,1.04,-0.474 (inactive),-0.0304,0.219,0.834,0.922,1.14,-0.451,-0.186,-0.927
O[C@@H](Cc1ccccc1)[C@@H](/C=C/C1CC1)N(CC#Cc1ccccc1)Cc1ccccc1Br,-0.144,0.586 (inactive),-0.218,-0.171,-0.0441,0.41,0.146,-1.33,-1.36,-0.564
COc1ccc([Si](C)(C)[C@H]2[C@H](CC(=O)N(CCO)Cc3ccccc3)O[C@@]3(C(=O)N(C)c4c(Br)cc(C)cc43)[C@@H]2C)cc1,0.509,-0.324 (inactive),-0.0072,-0.179,0.731,1.07,0.0123,0.995,1.27,0.652
